NSD2 inh – NSD2 histone methyltransferase inhibitors, primary screen, biochemical, AlphaScreen, single concentration, set 2; AID 743445, 2014; NSD2 peptide methylation, 120 min; inhibition, % at 12.5 µM; Histone-lysine N-methyltransferase NSD2 (Homo sapiens), O96028; actives 0.54% (n = 310,000); in the data active means inhibition above about 50%
Shn3 3UTR inh – reduction of Shn3 3'UTR firefly luciferase signal, primary screen, Schnurri-3 inhibitor project, cell-based, Clone20 osteoblasts, set 2; actives 0.52% (n = 360,000); Clone20 osteoblast Shn3 3'UTR firefly luciferase, 24 h; inhibition, % at 12.5 µM;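 active means mean inhibition of at least 75% with every replicate also reaching 75%; inconclusive means mean inhibition at least 75% but some replicate below; inactive means mean inhibition below 75%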;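 further: 0% = median of neutral control wells and 100% = pilot-screen positive control compound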
PAX8 inh HTS – inhibitors of PAX8-driven TPO luciferase reporter, primary screen, RMG-I cells, single concentration; SteadyGlo, 24 h; inhibition, % at 12.6 µM; actives 1.2% (n = 360,000); AID 652154, 2013;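 active means mean replicate inhibition at least 60% with every replicate also reaching 60%; inconclusive means only one of the two criteria is met; inactive means mean below 60% and not all replicates reaching 60%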;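 further: luciferase light reporting Pax8 driven TPO promoter activity; plate controls were median of neutral control wells for no effect and mitoxantrone controls for full effect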
Glyco luc inh – increase of ERlucT glycosylation luciferase signal, primary screen, N-linked glycosylation inhibitor project, D54 ERlucT cells, luminescence, set 2; D54 ERlucT glycosylation luciferase reporter, 24 h; percent of 100 nM tunicamycin response; reporter increase, % at 12.5 µM; actives 0.23% (n = 360,000); AID 588692, 2011;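 active means mean luciferase reporter signal, scaled so untreated is 0 and the glycosylation-blocking control 100, at or above a set limit in every replicate; inconclusive means mean reaches the limit but not every replicate does; inactive means mean below the limit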;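 further: luciferase carries N-glycosylation sites so blocking glycosylation raises the light; 0% = median of neutral control wells and 100% = median of 100 nM tunicamycin wells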
Env fusion inh – inhibitors of HIV-1 Env-driven cell-cell fusion, primary screen, HeLa-JRFL effector, CEM21 target cells, luciferase; inhibition, % at 12.3 µM; actives 1.1% (n = 360,000);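 active means mean replicate inhibition score of at least 50 and every replicate individually at or above 50; inconclusive means only one of the two criteria met; inactive means mean below 50 and not all replicates reaching 50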;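 further: 0% = plate neutral controls and 100% = maraviroc near 300 nM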
LMP1 NFkB inh – EBV LMP1-driven NF-kappaB luciferase reporter inhibitors, primary screen, cell-based, luminescence, single point; actives 0.69% (n = 350,000); LMP1-induced NF-kappaB luciferase reporter cells; AID 504558, 2011; inhibition, % at 12.5 µM; in the data active means inhibition above about 41%; inconclusive means no clear call, values can overlap the other calls;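 further: 0% = neutral control wells and 100% = reference inhibitor control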
Active calls of the source: *; i = inactive; ? = inconclusive; · = no result shown; ! = a repeat was not active; [ ] = remark or other dose. Only some compounds are listed: those with a hit (about 2.8% of all), similar ones and a draw of the others.

SMILES	NSD2 inh	Shn3 3UTR inh	PAX8 inh HTS	Glyco luc inh	Env fusion inh	LMP1 NFkB inh
NC(Cc1ccc(F)cc1)c1csc(Nc2ccc(C(F)(F)F)cn2)n1 (stereo not given)	·	19	8	-2	71*	·
O=C(N/N=C/c1cccc2nccnc12)c1ccccc1O	·	45	-13	8	-2	5
CC1(C)C(=O)Nc2ccccc2N1C(=O)COC(=O)c1cc(Cl)cc(Cl)c1	6	0	13	-1	·	-12
CC(C)NC(=O)N(C)C[C@@H]1OCCCC[C@H](C)Oc2ccc(N(C)C)cc2C(=O)N([C@H](C)CO)C[C@@H]1C	·	·	5	·	32[16.7 µM]	·
COc1ccccc1-c1cc2nc(-c3ccccc3)cc(N3CCN(C(=O)c4ccoc4)CC3)n2n1	·	28	67*	-14	·	5
Cc1ccc(S(=O)(=O)N2CCCCC2)cc1NS(=O)(=O)c1ccccc1F	-3	95*	11	1	17	7
C[C@H]1CN([C@@H](C)CO)C(=O)Cc2cc(NC(=O)Nc3cccc4ccccc34)ccc2O[C@H]1CN(C)S(=O)(=O)c1ccc(Cl)cc1	·	·	-65	·	62*[16.7 µM]	·
Cc1ccccc1-c1ccc2c(c1)O[C@@H](CN(C)Cc1ccncc1)[C@H](C)CN([C@@H](C)CO)S2(=O)=O	·	·	·	·	23[16.7 µM]	·
COC(=O)C1(C(=O)OC)C[C@H](c2cccs2)N(Cc2ccccc2OC)[C@@H]1c1ccc(F)cc1	·	·	-4	·	44	·
O=C(N/C(=C/c1ccccc1)C(=O)N1CCCCC1)c1ccccc1	-1	-5	22	-3	-23	5
CNC(=O)OCc1nc(SSC(C)(C)C)n(C)c1COC(=O)NC	-1	96*	20	15	-204	13
CCC(=O)N(C)C[C@@H]1Oc2cc(C#CC3CC3)ccc2S(=O)(=O)N([C@@H](C)CO)C[C@@H]1C	·	·	·	·	16[16.7 µM]	·
C[C@H](CO)N1C[C@H](C)[C@@H](CN(C)CC2CC2)Oc2cc(C#C[C@@H](C)O)ccc2S1(=O)=O	·	·	·	·	12[16.7 µM]	·
CCNC(=O)[C@H]1[C@H](CO)[C@H]2Cn3c(ccc(-c4ccccc4)c3=O)[C@H]2N1Cc1ccccn1	·	·	-11	·	·	·
COc1ccc(C#Cc2ccc3c(c2)[C@]2(C(=O)N3)[C@H](c3ccc(OCCO)cc3)N3[C@H](c4ccccc4)[C@H](c4ccccc4)OC(=O)[C@H]3[C@@H]2C(N)=O)cc1	·	·	73*	·	1[16.7 µM]	·
CCCNC(=O)C[C@H]1CC[C@@H]2[C@H](COc3ccc(NC(=O)COC)cc3C(=O)N2C)O1	·	·	-13	·	-11[16.7 µM]	·
COC(=O)C1=C(C)NC(C)=C(C(=O)OCC(C)C)C1c1ccccc1[N+](=O)[O-] (stereo not given)	·	53	55	-3	20	91*
CCc1cn([C@H]2C[C@H](O)[C@@H](CO)O2)c(=O)[nH]c1=O	·	-9	-11	0	14	7
CC(C)CC#Cc1ccc2c(c1)O[C@H](CN(C)Cc1ccccn1)[C@@H](C)CN([C@@H](C)CO)S2(=O)=O	·	·	61*	·	-2[16.7 µM]	·
COc1ccc(CN(C)c2ccc(S(=O)(=O)N3CCN(C)CC3)cc2[N+](=O)[O-])cc1OC	8	88*	36	-4	·	24
C[C@@H]1CN([C@@H](C)CO)C(=O)c2cc(NS(=O)(=O)c3cccs3)ccc2O[C@@H](C)CCCCO[C@H]1CN(C)C(=O)Nc1ccc(F)cc1	·	·	13	·	-131[16.7 µM]	·
COc1ccc(CCNc2oc(-c3cccc4ccccc34)nc2P(=O)(OC)OC)cc1OC	-7	-10	1	-2	69*	5
C[C@@H]1CCCCO[C@H](CN(C)S(=O)(=O)c2cccs2)[C@H](C)CN([C@H](C)CO)C(=O)c2cc(NC(=O)Nc3ccc(F)cc3)ccc2O1	·	·	22	·	4[16.7 µM]	·
O=C(C[C@@H]1C[C@@H]2c3cc(NC(=O)Cc4ccncc4)ccc3O[C@@H]2[C@@H](CO)O1)NCC1CC1	·	·	-7	·	12[16.7 µM]	·
C[C@H](CO)N1C[C@H](C)[C@@H](CN(C)C(=O)NC2CCCCC2)Oc2c(cccc2N(C)C)C1=O	·	8	0	0	85*!	-2
SMILES	NSD2 inh	Shn3 3UTR inh	PAX8 inh HTS	Glyco luc inh	Env fusion inh	LMP1 NFkB inh
COCC(=O)Nc1ccc2c(c1)OC[C@H](C)N(Cc1cc(F)ccc1F)C[C@@H](C)[C@@H](OC)CN(C)C2=O	·	·	10	·	·	·
COC(=O)c1ccc2c(c1)C(C)(C)C(/C=C/c1ccccc1O)=[N+]2C	7	97*	·	-16	i	-22
COCCOC(=O)c1c(C)oc2ccc(O)c(CN3CCC(C)CC3)c12 (tested in a mixture with another compound)	0	93*	·	8	-5	8
Cc1ccc(S(=O)(=O)N(C)C[C@@H]2Oc3cc(-c4cccc(F)c4)ccc3S(=O)(=O)N([C@@H](C)CO)C[C@@H]2C)cc1	·	·	15	·	31[16.7 µM]	·
Cc1c(C#N)c(NC(=O)CCl)n(Cc2cccs2)c1C	7	97*	40	3	-33	-30
Cn1cc(C(=O)N/N=C/C(Br)=C/c2ccccc2)ccc1=O	0	9	36	25*	-5	-17
N#C[C@@H]1[C@@H](c2ccccc2)[C@@H](CO)N1S(=O)(=O)Cc1ccccc1	·	·	1	·	·	·
Cc1ccc(S(=O)(=O)Nc2ccc3c(c2)C(=O)N([C@H](C)CO)C[C@@H](C)[C@@H](CN(C)CC2CCCCC2)OCCCC[C@@H](C)O3)cc1	·	·	88*	·	8[16.7 µM]	·
O=C(NC(c1ccc(F)cc1)c1ccc2ccccc2n1)C1CCN(Cc2cccc(C(F)(F)F)c2)CC1 (stereo not given)	17	58	54	-8	75*	·
O=C(c1ccccc1F)N1C[C@H]2[C@@H](c3ccccc31)[C@H](CO)N2C(=O)c1cccnc1	·	·	-25	·	·	·
CCOC(=O)c1cc2sccc2n1CC(=O)N1CCc2ccccc21	0	48	·	?	62*	-11
COc1ccc(Cc2nn3c(-c4ccccc4Br)nnc3s2)cc1	-2	23	·	-10	·	25
CN(C)CC(=O)Nc1ccc2c(c1)[C@@H]1C[C@H](CC(=O)NCCc3ccccc3)O[C@H](CO)[C@@H]1O2	·	·	1	·	1[16.7 µM]	·
COc1ccc(NC(=O)N(C)C[C@H]2Oc3c(cccc3N(C)C)C(=O)N([C@H](C)CO)C[C@@H]2C)cc1	·	·	10	·	-18[16.7 µM]	·
COC(=O)c1c(NC(=O)CN2CCC3(O)CCCCC3C2c2ccc(OC)cc2OC)sc(C)c1C (stereo not given)	2	5	14	-2	66*	-7
